Bioassay records: PubChem BioAssay, National Center for Advancing Translational Sciences (NCATS)
Compounds with a hit are over-represented: about 3.6% of the library has one in this group of screens.
PMP22 txn: Cell-based coincidence reporter assay to measure PMP22 gene transcription in S16 Pmp22-F2sN cells - Primary screen; S16 Pmp22-F2sN Schwann cells, FLuc/NLuc coincidence luminescence, 24 h; actives 2% (n = 43,000); AID 1508649, 2021; Potency, µM (top dose mostly 57.5 µM), for inactives: at the highest dose activity change, negative = inhibition, actives largely listed as inhibitors; active means clear falling dose curves in both reporters; inconclusive means both reporters move, but less clearly or upward; inactive means either reporter flat; the % is the NLuc reporter signal; further: potency means the concentration at half of the fitted maximal effect; on the % scale 0 is the no-effect control and ±100 the full control effect
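Rat S16 Pmp22-F2sN cells, 500-1,000/well in phenol red-free DMEM + 10% FBS, compound-treated 24 h (37C, 5% CO2). Luminescence: FLuc read, Stop&Glo added, NLuc read.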
pS6 MEF inh: Acumen qHTS Assay for Inhibitors of the mTORC1 Signaling Pathway in MEF (Tsc2-/-, p53-/-) Cells: Sytravon; actives 0.78% (n = 44,000); Potency, µM (highest dose often 38.3 µM), for the others: top-dose activity change, negative = inhibition, usual class: inhibitors; Tsc2-/- p53-/- MEF, phospho-rpS6 immunofluorescence/PI, 24 h; AID 493208, 2011;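 further: potency means the concentration at half of the fitted maximal effect; plate controls were DMSO for no effect and rapamycin for full effect; nearly all actives have a fitted effect of over 50% in size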
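Immunofluorescence of rpS6 phosphorylation in Tsc2-/-, p53-/- MEFs after 24 h compound exposure, normalized to propidium iodide signal. Activity is expressed as % positive cells, thresholded with 7.5 nM rapamycin.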
NTMT1 inhibitor: Primary qHTS for Inhibitors of N-terminal methyltransferase 1 (NTMT1): MTaseGlo Assay | N-terminal Xaa-Pro-Lys N-methyltransferase 1 (Homo sapiens), Q9BV86 | NTMT1 MTase-Glo SAH luminescence, purified enzyme | Potency, µM (titrated, usually from 114 µM), inactives show top-dose activity change, negative = inhibition, usual class: inhibitors | actives 2.5% (n = 59,000) | AID 1645870, 2021;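 further: potency means the concentration at half of the fitted maximal effect; plate controls were DMSO vehicle for no effect and no enzyme for full effect; nearly all actives have a fitted effect of over 65% in size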
Target sequence (Q9BV86 whole entry, looked up): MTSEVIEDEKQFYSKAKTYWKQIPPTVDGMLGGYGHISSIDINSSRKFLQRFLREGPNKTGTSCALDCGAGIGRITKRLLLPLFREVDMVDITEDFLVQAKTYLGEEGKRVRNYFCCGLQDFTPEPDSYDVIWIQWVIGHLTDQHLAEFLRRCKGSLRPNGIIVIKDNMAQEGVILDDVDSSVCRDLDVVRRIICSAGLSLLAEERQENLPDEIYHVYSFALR
GALC G270D up: A Novel Cell-Based Assay to Identify Small Molecules for B -Galactocerebrosidase. 145M-Twi-hGALC-G270D cells (Twitcher mouse brain line with human GALC G270D), HMU-beta-Gal fluorescence, 48 h. Potency, µM (series often up to 57.5 µM), most hits filed as activators. actives 0.1% (n = 45,000). AID 1159614, 2016; further: potency means the concentration at half of the fitted maximal effect; 0% is about no effect; nearly all actives have a fitted effect of over 65% in size
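Fluorescence readout: HMU-β-gal cleavage by mutant GALC (0.1 mM final, citrate/phosphate pH 5.2 with 1 mg/mL taurocholate), stopped with carbonate/bicarbonate plus Triton X-100. Cells: murine Twitcher 145M-Twi expressing human G270D GALC; qHTS for activators.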
SKOV3 invasion: Primary qHTS assay for Inhibitors of ovarian cancer metastasis using an organotypic tumor microenvironment (TME) model; actives 0.1% (n = 46,000); Potency, µM (top dose mostly 45.8 µM), for inactives: at the highest dose activity change, negative = inhibition, hits mostly inhibitors; AID 1963576, 2024; SKOV3ip1-GFP adhesion/invasion on 3D omental model, fluorescence;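 further: potency means the concentration at half of the fitted maximal effect; plate controls were DMSO wells for no effect and tomatine positive control wells for full effect; nearly all actives have a fitted effect of over 65% in size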
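Adhesion/invasion was scored as fixed GFP-labeled SKOV3ip1 cell counts (488/509 nm), normalized to DMSO and tomatine controls. Cancer cells in serum-free medium, with four compound doses (0.36-46 umol/L), sat 2 hr at RT then 16 hr at 37 C on a 48 hr fibroblast/mesothelial/ECM culture.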
S16 F2sN tox: Cell viability qHTS assay in S16 Pmp22-F2sN cells; AID 1508642, 2021; Potency, µM (top dose mostly 57.5 µM), without a hit: at the highest dose activity change, negative = cytotoxicity, hits mostly cytotoxic; actives 0.48% (n = 43,000); S16 Pmp22-F2sN Schwann cells viability, CellTiter-Glo, 24 h; further: potency means the concentration at half of the fitted maximal effect; on the % scale 0 is the no-effect control and ±100 the full control effect; nearly all actives have a fitted effect of over 65% in size
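S16 Pmp22-F2sN Schwann cells (500-1,000/well) in phenol-red-free DMEM with 10% FBS received 23 nL compound by pin tool for 24 h at 37 °C. Viability was then read as CellTiter-Glo luminescence after 15 min at room temperature.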
NLuc sat counter: Biochemical NLuc saturation counterscreen for small molecule modulators of PMP22 gene expression - Nano-Glo assay. Secreted NLuc enzyme (filtered S16 cell medium), Nano-Glo luminescence. Potency, µM (highest dose often 57.5 µM), for inactives: at the highest dose activity change, negative = inhibition, hits mostly inhibitors. actives 4% (n = 690). AID 1508638, 2021. shares compounds with PMP22 txn; further: potency means the concentration at half of the fitted maximal effect; on the % scale 0 is the no-effect control and ±100 the full control effect
NLuc Km ctr: Biochemical coelenterazine-based NLuc counterscreen for small molecule modulators of PMP22 gene expression - Km assay; Potency, µM (series often up to 57.5 µM), without a hit: at the top dose activity change, negative = inhibition, actives largely listed as inhibitors; shares compounds with PMP22 txn; actives 5% (n = 690); secreted NLuc enzyme, coelenterazine luminescence, Km conditions; further: potency means the concentration at half of the fitted maximal effect; on the % scale 0 is the no-effect control and ±100 the full control effect
FLuc counter: Biochemical FLuc counterscreen for small molecule modulators of PMP22 gene expression | AID 1508640, 2021 | Potency, µM (highest dose often 57.5 µM), for the others: at the highest dose activity, negative = inhibition, usual class: inhibitors | 690 tested, under 10 active | purified P. pyralis FLuc, luminescence, 10 min | shares compounds with PMP22 txn; further: % of control where 0% means no effect
Target sequence (P08659 whole entry, looked up): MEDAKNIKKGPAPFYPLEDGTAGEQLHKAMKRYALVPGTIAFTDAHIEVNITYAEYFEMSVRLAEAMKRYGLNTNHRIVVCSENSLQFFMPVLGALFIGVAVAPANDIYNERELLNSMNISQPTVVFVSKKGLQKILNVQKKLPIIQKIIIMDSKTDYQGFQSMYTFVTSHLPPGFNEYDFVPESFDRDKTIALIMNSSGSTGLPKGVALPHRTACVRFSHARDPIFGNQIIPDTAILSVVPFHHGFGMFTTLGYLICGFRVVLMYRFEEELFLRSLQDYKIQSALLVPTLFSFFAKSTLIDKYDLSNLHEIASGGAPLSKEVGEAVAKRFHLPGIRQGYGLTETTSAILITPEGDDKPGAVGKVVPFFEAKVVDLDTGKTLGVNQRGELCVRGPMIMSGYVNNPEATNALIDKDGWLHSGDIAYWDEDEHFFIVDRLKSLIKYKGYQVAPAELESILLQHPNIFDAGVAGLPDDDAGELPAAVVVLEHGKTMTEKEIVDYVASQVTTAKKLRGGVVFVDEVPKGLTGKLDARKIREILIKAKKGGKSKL
S16 F2sN tox cnf: Cell viability qHTS assay in S16 Pmp22-F2sN cells - Confirmatory screen | shares compounds with PMP22 txn | S16 Schwann cells viability, CellTiter-Glo ATP luminescence, 24 h | Potency, µM (titrated, usually from 57.5 µM), without a hit: at the top dose activity change, negative = viability loss, actives largely listed as cytotoxic | actives 7% (n = 690) | AID 1508641, 2021; further: potency means the concentration at half of the fitted maximal effect; on the % scale 0 is the no-effect control and ±100 the full control effect
PMP22 txn cnf: Cell-based coincidence reporter assay to measure PMP22 gene transcription in S16 Pmp22-F2sN cells - Confirmatory screen. shares compounds with PMP22 txn. S16 Schwann cells Pmp22-F2sN, dual luciferase, 24 h. Potency, µM (series often up to 57.5 µM), for inactives: top-dose activity change, negative = inhibition, hits mostly inhibitors. actives 22% (n = 690); active means clear falling dose curves in both reporters; inconclusive means both reporters move, but less clearly or upward; inactive means either reporter flat; the % is the FLuc reporter signal; further: potency means the concentration at half of the fitted maximal effect
PMP22 HiBiT cnf: Cell-based HiBiT reporter assay to measure PMP22 protein expression in S16 Pmp22-HiBiT cells - Confirmatory screen; shares compounds with PMP22 txn; S16 Schwann cells Pmp22-HiBiT, luminescence, 48 h; Potency, µM (series often up to 27.9 µM), for inactives: top-dose activity change, negative = inhibition, usual class: inhibitors; 95 tested, under 10 active
* = called active by the depositor; i = inactive; ? = inconclusive; / = not tested or not shown; [ ] = remark or other dose. Unless noted, the call rests on the fitted dose curve; in most records, active means well fitted curve in the direction sought with a large enough effect; inconclusive means small, poorly fitted or top-dose-only effect, or another doubt; inactive means no such curve, though single readings can be large; an effect the other way counts as inactive or inconclusive.

SMILES | PMP22 txn | pS6 MEF inh | NTMT1 inhibitor | GALC G270D up | SKOV3 invasion | S16 F2sN tox | NLuc sat counter | NLuc Km ctr | FLuc counter | S16 F2sN tox cnf | PMP22 txn cnf | others
Cc1ccc(S(=O)(=O)Nc2ccc(Br)cc2C(=O)Nc2nc(-c3ccccc3)cs2)cc1 | / | / | -15.1% | / | / | / | / | / | / | / | /
COCCCn1c(=N)c(C(=O)NCc2ccco2)cc2c(=O)n3cccc(C)c3nc21 | 14.1µM* | 2.4% | ? | i | i | 5.7% | -7.5% | 0.9% | 1.5% | ? | ?
CCOc1ccc2nc(NC(=O)c3nc(SC(C)C)ncc3Cl)sc2c1 | 17.8µM* | -2.3% | 11.0% | i | i | ? | -6.0% | -3.0% | -11.8% | -21.1% | ?
Cc1ccc(C)c(NC(=O)CSc2c3c(nc4ccc(Cl)cc24)CCCC3)c1 | 15µM* | 2.1% | ? | i | 3.0% | 1.2% | -20.3% | -6.9% | 4.7% | 0.1% | ?
CCS(=O)(=O)c1ccccc1C(=O)N1CCN(c2nc3ccccc3s2)CC1 | ? | -3.3% | 20.4% | i | -8.5% | 4.5% | / | / | / | / | /
O=S(=O)(c1ccccc1)c1nc(-c2ccc(F)cc2)oc1N1CCOCC1 | 19.0% | -0.2% | 10.7% | i | 0.9% | 5.1% | / | / | / | / | /
Cc1ccc(NC(=O)N(Cc2cn(C)c3ccccc23)C2CCCCC2)cc1C | 11.3µM* | -1.2% | -7.7% | i | i | ? | 13.7µM* | ? | ? | 1.9% | ?
CCn1c(=O)c(-c2ccc(-c3cncc(C)n3)cc2Cl)cc2cnc(NCCC3CCN(C)CC3)nc21 | / | / | -10.6%[12.6 µM] | / | / | / | / | / | / | / | /
CCC(=O)C1=C(c2cccc([N+](=O)[O-])c2)N(C(=O)CC)n2c(nnc2-c2ccccc2)S1 | 3.03µM* | -3.2% | -3.1% | i | i | 6.4% | ? | ? | 0.1% | 15.5% | 11.1µM* | PMP22 HiBiT cnf=-0.7%
COc1cccc(-n2c(SCC(=O)c3ccc(Cl)cc3)nc3c([nH]c4ccccc43)c2=O)c1 | 10µM* | -5.5% | 4.2% | i | 4.2% | ? | 0.6% | 3.9% | -5.8% | ? | 10.9µM* | PMP22 HiBiT cnf=-16.0%
CCOc1ccc(CCNc2ncnc3onc(C)c23)cc1OCC | 4.74µM* | ? | 8.8% | i | 6.5% | -24.5% | -12.1% | -5.1% | -3.1% | -7.3% | -27.9%
CCCCN(CC)C(=O)CSc1nc2n[nH]c(C)c2c(=N)n1-c1ccc(CC)cc1 | 16.8µM* | 0.1% | ? | i | i | ? | ? | ? | 1.8% | 13.7% | ?
CCOC(=O)COc1ccc(C)cc1C(=O)c1ccn2nc(-c3ccc(F)cc3)cc2n1 | 17.9µM* | -1.9% | 10.3% | i | i | 24.2% | -10.4% | ? | 5.8% | 11.0% | ?
COC(=O)C1(C)c2[nH]c3ccccc3c2CCN1C(=O)CCl (stereo not given) | / | / | -1.3%[57.5 µM] | / | / | / | / | / | / | / | /
O=c1c2ccccc2nc2sc(NCc3ccc([S+](=O)([O-])c4ccccc4)cc3)nn12 | / | / | -0.6% | / | / | / | / | / | / | / | /
COC(=O)c1ccccc1NC(=O)CSc1c2c(nc3ccc(Cl)cc13)CCCC2 | 17.8µM* | -0.1% | -17.5% | i | 5.0% | 16.8% | -14.7% | 4.0% | 6.3% | ? | ?
COc1cccc(CNc2ccc([S+](=O)([O-])Nc3ccccc3)cc2)c1Cl | / | / | 16.7% | / | / | / | / | / | / | / | /
COc1ccc(-c2nc3c(C#N)c[nH]n3c2NC2CCCC2)cc1 | 15µM* | 0.2% | -11.0% | i | 1.2% | 22.4µM* | ? | ? | -16.2% | 12.2% | ?
CCn1c(CC2C(=O)N(C)c3ccc(Br)cc32)nc2ccccc2c1=O (stereo not given) | ? | ? | 4.5% | i | i | -20.6% | / | / | / | / | /
